Screening results: PubChem BioAssay, National Center for Advancing Translational Sciences (NCATS)
rTrxR1 inhibitor = qHTS Assay for Inhibitors of Mammalian Selenoprotein Thioredoxin Reductase 1 (TrxR1): qHTS; recombinant rTrxR1, NADPH fluorescence consumption, selenite substrate; Potency, µM (doses to about 114 µM), for inactives: top-dose activity change, negative = inhibition, actives largely listed as inhibitors; hit rate 1% among 390,000; AID 588453, 2011; further: nearly all actives have a fitted effect of over 65% in size
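Rat TrxR1 (90 nM in the dispensed reagent) was pre-reduced with 400 uM NADPH for 5 min at room temperature, then incubated with compound for 15 min. After 400 uM selenite was added, NADPH fluorescence (Ex 340/Em 450 nm) was followed for 8 min.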
Sfp PPTase inh = qHTS Assay for Inhibitors of Bacillus subtilis Sfp phosphopantetheinyl transferase (PPTase); Potency, µM, for the others: largest response in the series, negative = inhibition, most hits filed as inhibitors; AID 1490, 2009; Biochemical Sfp PPTase activity, qHTS; 4'-phosphopantetheinyl transferase ffp (Bacillus subtilis), Q9F4F7; hit rate 3.5% among 310,000;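 further: the enzyme is Sfp with the accession as filed and its product quenches rhodamine fluorescence; 0% = enzyme reaction without inhibitor and -100% = no enzyme wells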
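Step 1, compound plus 15 nM Sfp-PPTase, 15 min, room temperature. Step 2, add rhodamine-CoA (5 uM) and BHQ-2-YbbR (12.5 uM). Step 3, read 525/598 nm fluorescence at 0 and 30 min.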
TrxR1 substrate = qHTS Assay for Substrates of Mammalian Selenoprotein Thioredoxin Reductase 1 (TrxR1): qHTS. Potency, µM (titrated, usually from 114 µM), without a hit: at the highest dose activity change, negative = substrate turnover. Thioredoxin reductase 1, cytoplasmic (Rattus norvegicus), O89049. purified TrxR1 substrate turnover, NADPH consumption readout. AID 588456, 2011. hit rate 0.01% among 390,000; further: nearly all actives have a fitted effect of over 50% in size
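Rat TrxR1, dispensed at 90 nM, was prereduced with 400 uM NADPH (final) for 5 min at ~22 deg C, then incubated with compound 15 min before 400 uM selenite. A first-read NADPH fluorescence drop versus no-compound background flagged substrates.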
VDR inhibitor = Inhibitors of the vitamin D receptor (VDR): qHTS; hit rate 0.93% among 400,000; Vitamin D3 receptor (Homo sapiens), P11473; Potency, µM, for the others: max response, negative = inhibition, most hits filed as inhibitors; VDR-SRC2-3 peptide fluorescence polarization, 2 h
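Reagent solutions, kept cold and dark, are dispensed first; compounds are then pinned in at 23 nl, plates briefly spun, and incubated 2 h at ambient temperature. Inhibition of VDR–SRC2-3 peptide binding is read by fluorescence polarization.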
GLS inh = qHTS for Inhibitors of Glutaminase (GLS) | Glutaminase kidney isoform, mitochondrial (Homo sapiens), O94925 | GLS enzymatic activity, qHTS titration | Potency, µM (titrated, usually from 45.5 µM), without a hit: top-dose activity change, negative = inhibition, most hits filed as inhibitors | hit rate 0.21% among 410,000 | AID 624170, 2012
Target sequence (O94925 whole entry, looked up, canonical isoform): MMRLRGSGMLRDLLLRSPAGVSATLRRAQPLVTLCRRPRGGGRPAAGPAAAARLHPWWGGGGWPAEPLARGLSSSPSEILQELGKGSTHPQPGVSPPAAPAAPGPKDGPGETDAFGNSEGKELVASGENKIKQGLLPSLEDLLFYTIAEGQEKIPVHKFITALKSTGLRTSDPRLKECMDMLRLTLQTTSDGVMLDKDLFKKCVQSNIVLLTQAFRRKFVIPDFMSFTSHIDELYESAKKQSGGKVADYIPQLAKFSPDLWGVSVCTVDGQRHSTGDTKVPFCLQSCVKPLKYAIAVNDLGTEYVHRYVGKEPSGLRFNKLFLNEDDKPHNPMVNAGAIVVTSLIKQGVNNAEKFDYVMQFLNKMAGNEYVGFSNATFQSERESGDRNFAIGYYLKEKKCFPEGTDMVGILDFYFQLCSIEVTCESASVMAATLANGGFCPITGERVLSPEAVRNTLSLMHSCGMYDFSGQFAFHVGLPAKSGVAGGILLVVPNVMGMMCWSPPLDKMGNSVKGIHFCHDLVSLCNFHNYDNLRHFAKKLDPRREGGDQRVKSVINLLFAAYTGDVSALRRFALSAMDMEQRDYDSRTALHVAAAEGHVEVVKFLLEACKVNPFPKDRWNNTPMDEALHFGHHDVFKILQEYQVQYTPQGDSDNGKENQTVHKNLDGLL
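hKGA in 45 mM KH2PO4 (pH 8.2), 0.02% Tween-20 with compound, then 1mM L-Glutamine (stock as added) plus glutamate oxidase/HRP/Amplex red coupling mix. Fluorescence read initially and after 30 min at RT; signal change reflects glutamate formation.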
KAT2A inh = qHTS Assay for Inhibitors of GCN5L2. hit rate 0.21% among 390,000. Potency, µM (highest dose often 58.9 µM), for the others: at the top dose activity change, negative = inhibition, usual class: inhibitors. GCN5L2 HAT assay, ThioGlo1 CoA-SH fluorescence
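ThioGlo1-coupled HAT assay: 20nM GCN5L2, 70uM acetyl-CoA, 75uM H3(1-25) peptide, pH 7.5. Fluorescence read at 340/540nm at start and after 20 min at room temperature.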
* marks the source's active call; other numbers are inactive results; ? = inconclusive; / = no result shown; [ ] = another dose, or the depositor's remark. A selection: hits, their analogues and other compounds. The true share with any hit is near 3.8%. The call rests on the fitted dose curve; in most records, active means well fitted curve in the direction sought with a large enough effect; inconclusive means small, poorly fitted or top-dose-only effect, or another doubt; inactive means no such curve, though single readings can be large; an effect the other way counts as inactive or inconclusive. Unless noted, on the % scale 0 is the no-effect control and ±100 the full control effect; potency means the concentration at half of the fitted maximal effect.

SMILES	rTrxR1 inhibitor	Sfp PPTase inh	TrxR1 substrate	VDR inhibitor	GLS inh	KAT2A inh
Cc1ccc(C(=O)CNc2ccc(Br)cc2)cc1	23.8%[57.1 µM]	1.8%	2.8%[57.1 µM]	-1.7%	7.1%	-14.1%
CC1CCN(C(=O)Cn2c(=O)n(CCCC(=O)NCc3ccco3)c(=O)c3sccc32)CC1	9.6%[57.1 µM]	9.9%	10.1%[0.0914 µM]	-5.0%	2.0%	1.2%
NC(=O)COC(=O)c1cc(-c2ccco2)nc2ccccc12	79.4µM*	-28.8%	60.3%	-7.6%	-14.0%	-5.3%
COc1ccc(C(=O)NC(=S)Nc2cccc(Cl)c2N2CCOCC2)cc1[N+](=O)[O-]	-0.3%[57.1 µM]	-6.7%	3.2%[57.1 µM]	3.6%	2.7%	-6.1%
COc1c(OC)c(O)c2c(=O)cc(-c3c(O)cccc3O)oc2c1OC	-35.6%[57.1 µM]	20µM*	4.5%[57.1 µM]	0.2%	19.5%	3.1%
COCc1cc(C)nc2sc(C(=O)N3CCCCC3)c(N)c12	-9.7%	79.4µM*	-8.0%	-15.0%	-0.9%	-8.9%
CCC1=NN2C(=N)/C(=C\c3ccc(SCc4ccco4)o3)C(=O)N=C2S1	-28.6%	44.7µM*	-16.6%	-10.2%	20.4%	-26.1%
COC(=O)c1c(C(=O)OC)c(-c2ccccc2)n2c1CS(=O)C2 (stereo not drawn)	-0.3%	11.3%	-3.1%	22.5%	-0.6%	-3.9%
O=C1OC(CN(Cc2ccccc2)Cc2ccccc2)CN1N=Cc1ccc([N+](=O)[O-])o1 (stereo not drawn)	56.2µM*	/	-15.1%	3.0%	-19.6%	/
CCCCC(=O)Nc1nc(C)c(-c2csc(Nc3ccccc3OC)n2)s1	8.0%	-4.4%	0.7%	10.8%	4.9%	-12.1%
O=C(Cn1ncc(Cl)c(Cl)c1=O)NC1CCCCC1	56.2µM*	/	1.3%	-0.8%	-0.7%	-1.2%
Cc1ccc(N2CCN(C(=S)c3ccc(-c4cccc([N+](=O)[O-])c4)o3)CC2)cc1	-6.4%	14.1µM*	-4.0%	?	5.4%	9.3%
CC(=O)/C=C/c1ccc(C)o1	?	39.8µM*	-2.1%	-17.9%	7.9%	2.1%
O=C(Cn1cc([N+](=O)[O-])cn1)N1CCN(c2ccccc2)CC1	0.3%[57.1 µM]	0.0%	6.7%	-4.5%	4.1%	-6.0%
COc1ccccc1CN1CC(C(=O)NCCc2ccc(C)o2)CCC1=O (stereo not drawn)	50.1µM*	?	1.2%	11.4%	-9.7%	-7.2%
O=C(Nc1nc2c(F)cc(F)cc2s1)c1ccco1	7.7%[57.1 µM]	9.7%	-0.7%[57.1 µM]	-14.0%	4.6%	14.4%
COc1ccccc1N1C(=O)C2C(c3ccccc3F)NN(C(=O)c3ccc(C)cc3)C2C1=O (stereo not drawn)	50.1µM*	?	-1.5%	-6.8%	11.5%	-2.6%
CC(=O)Nc1sc2c(c1C#N)CCCC2	4.9%[57.1 µM]	6.2%	10.4%[57.1 µM]	0.8%	10.3%	/
NC(=S)c1ccc[n+]([O-])c1	-22.2%	/	-10.3%	50.1µM*	-0.3%	/
CC1(C)CC(=O)C2=C(C1)c1c(ccc3ccccc13)NC2c1cc([N+](=O)[O-])cc([N+](=O)[O-])c1O (stereo not drawn)	9.9%[57.1 µM]	3.98µM*	-11.7%	-5.7%	2.2%	?
CCOC(=O)CC1C(=O)NC2CCCCC2N1C(=O)Nc1ccc(Cl)cc1 (stereo not drawn)	-115.6%	8.8%	-4.9%	-0.7%	14.5%	-0.4%
CCCN(CCC)C(=O)CC(c1ccccc1)c1ccco1 (stereo not drawn)	-5.0%[57.1 µM]	44.7µM*	-2.4%[57.1 µM]	-12.1%	-0.6%	-10.7%
Cc1cc(Cl)cc(Cl)c1OCCCCN(C)C	-8.7%	-7.2%	-9.5%	2.7%	6.8%	0.0%
Cc1ccc(CN2CCN(/N=C/c3cc([N+](=O)[O-])ccc3Cl)CC2)cc1	-13.0%	-7.3%	-6.5%	18.8%	0.9%	-5.7%
COc1ccc(NC(=O)CN(C)C(=O)c2cc(-c3ccco3)nc3ccccc23)cc1	?	/	180.2%	-5.7%	?	20µM*
SMILES	rTrxR1 inhibitor	Sfp PPTase inh	TrxR1 substrate	VDR inhibitor	GLS inh	KAT2A inh
COc1cc(C(=O)OCCNC(=O)c2cccnc2)cc(OC)c1OC	-6.7%	/	2.7%[57.1 µM]	8.5%	10.2%	-0.2%
CCOC(=O)c1[nH]c2ccc(OC)cc2c1NS(=O)(=O)c1ccc(Cl)s1	5.3%[57.1 µM]	12.3%	8.4%[57.1 µM]	-19.8%	7.08µM*	-2.2%
CC(=O)c1ccc(NC(=O)CSc2ccc(-c3cccs3)nn2)cc1	5.8%	/	-0.3%	10.2%	-5.1%	-17.9%
O=C(COC(=O)CNC(=O)c1ccccc1)NCCc1ccccc1	14.3%[57.1 µM]	11.5%	6.1%[57.1 µM]	2.4%	13.3%	-0.8%
CCOC(=O)C1=C(CC)OC(N)=C(C#N)C1c1ccc(OC)cc1OC (stereo not drawn)	4.5%	11.1%	0.0%	-3.7%	-3.2%	-6.7%
COC(=O)c1cc(C(=O)c2cc(F)ccc2O)cn2c(=O)c3c(C)c(C)sc3nc12	16.7%[57.1 µM]	-11.0%	-1.2%[57.1 µM]	-25.4%	11.3%	-3.1%
COc1cc(CNC2CCCC2)cc(Cl)c1OCc1ccccc1Cl	89.1µM*	-9.6%	-5.0%	-0.8%	8.3%	-1.3%
Cc1ccc(NC(=O)CSc2ccc(-c3ccco3)nn2)cc1	?	20µM*	-2.2%[57.1 µM]	2.8%	-11.1%	-7.7%
Cc1ccc(S(=O)(=O)N2CCN(C)CC2)cc1[N+](=O)[O-]	29.1%	1.7%	7.9%	1.2%	5.6%	2.2%
COc1cc(/C=C2\SC(=S)N(NS(=O)(=O)c3ccccc3)C2=O)cc(OC)c1OC	-6.8%	79.4µM*	-12.1%	?	?	-12.9%
CCc1ccc2[nH]c(=O)c(CN(Cc3ccco3)Cc3nnnn3Cc3ccco3)cc2c1	0.6%	/	9.9%[0.0914 µM]	-24.1%	/	/
CN1C(=O)C(O)(CC(=O)/C=C/c2ccco2)c2cc(Br)ccc21 (stereo not drawn)	15.8µM*	44.7µM*	-10.7%	0.3%	-13.0%	-6.8%
O=[N+]([O-])c1ccc(N2CCN(C(=S)c3cccc([N+](=O)[O-])c3)CC2)cc1	-17.6%	5.62µM*	-9.9%	?	?	-11.6%
O=C(NCc1n[nH]c(=S)n1-c1ccc(F)cc1)c1ccc(S(=O)(=O)N2CCCC2)cc1	?	-28.0%	3.8%	-10.4%	12.9%	-15.9%
